An excerpt weighted towards active compounds, which were near 19% of everything screened.
TDP1 cell noCPT – qHTS for Inhibitors of human tyrosyl-DNA phosphodiesterase 1 (TDP1): qHTS in cells in absence of CPT; DT40 Tdp1-/- hTDP1 cells, no CPT, ATP luminescence, 48 h; Potency, µM (doses to about 46.2 µM), without a hit: at the top dose activity change, negative = growth inhibition, usual class: inhibitors; hit rate 15% among 420,000; note: potency is the fitted concentration of half-maximal effect; nearly all actives have a fitted effect of over 55% in size
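No-CPT arm: Tdp1-/-;hTDP1 DT40 cells (400/well) plus compounds, incubated ≥48 hr at 37 °C. Readout CellTiter-Glo luminescence.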
HT1080 IDH1KD tx – kills HT-1080 cells with IDH1 knockdown; HT-1080 IDH1 knockdown viability, ATP luminescence, 48 h; Potency, µM (titrated, usually from 46.1 µM), inactives show top-dose activity, negative = toxicity, usual class: cytotoxic; hit rate 2% among 360,000; AID 686971;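 note: potency is the fitted concentration of half-maximal effect; 0% = DMSO wells and -100% = cell-free medium wells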
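HT-1080-IDH1KD cells (IDH1 knocked down), 750/well in RPMI with 5% FBS, treated with compound 48 h at 37 degrees C. Viability by CellTiter-Glo luminescence, normalised to DMSO and no-cell wells; concentration-response curves classed.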
IL1B secr inh – inflammasome signaling inhibition, IL-1 beta readout. hit rate 4.7% among 360,000. AID 743279. activity change, % at 57.5 µM. THP-1 LPS/ATP IL-1B secretion, AlphaLISA, 16 h; stronger effect = lower value; in the data active = activity change below about -50%; inconclusive = mostly about -30% to -49%
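Secreted IL-1B measured by AlphaLISA bead assay after 16 h compound exposure of THP-1 cells; compounds (final up to 57.5 uM) added 1 h before LPS (250 ng/mL) and ATP (1.25 mM) stimulation; lower signal means less secretion.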
DT40 TDP1 CPT – growth inhibition of DT40 Tdp1-/-;hTDP1 cells with camptothecin (screen for TDP1 inhibitors); chicken DT40 Tdp1-/-;hTDP1 cells + 20 nM CPT, ATP luminescence, 48 h; Potency, µM (top dose mostly 46.2 µM), inactives show at the highest dose activity change, negative = growth inhibition, actives largely listed as inhibitors; hit rate 12% among 420,000; note: potency is the fitted concentration of half-maximal effect; nearly all actives have a fitted effect of over 55% in size
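Cell growth measured by CellTiter-Glo luminescence after a minimum 48 h, 37 C compound exposure with 20 nM CPT in Tdp1-knockout DT40 cells stably expressing hTDP1, seeded 400/well; qHTS titration format.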
HT1080NT lethal – kills 2HG-producing HT-1080-NT fibrosarcoma cells | HT-1080-NT fibrosarcoma viability, CellTiter-Glo ATP luminescence, 48 h | Potency, µM (highest dose often 46.1 µM), without a hit: at the top dose activity, negative = less viability, hits mostly cytotoxic | hit rate 1.6% among 360,000 | AID 686970;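 note: NT is the 2HG producing partner of a matched IDH1 knockdown line; potency is the fitted concentration of half-maximal effect; 0% = DMSO-treated cells and -100% = media-only wells without cells; nearly all actives have a fitted effect of over 55% in size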
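A 48-hour cytotoxicity screen used HT-1080-NT cells plated 2 hours before compound delivery. ATP-based CellTiter-Glo luminescence measured viability, normalized to DMSO and no-cell controls.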
Active calls of the source: *; i = inactive; ? = inconclusive; nt = no result given; ! = not active in a repeat; [ ] = dose if it differs, or a comment. Unless noted, calls come from the whole dose curve; as a rule, active = well fitted curve in the direction sought with a large enough effect; inconclusive = small, poorly fitted or top-dose-only effect, or another doubt; inactive = no such curve, though single readings can be large; an effect the other way counts as inactive or inconclusive. Unless noted, % is set by controls: 0 for no effect and ±100 for the full control effect.

SMILES | TDP1 cell noCPT | HT1080 IDH1KD tx | IL1B secr inh | DT40 TDP1 CPT | HT1080NT lethal
CCO[C@@H]1OC(C(=O)NCc2nc3ccccc3[nH]2)=C[C@H](C(C)(C)C)[C@H]1CCCO | 1.2µM* | 3.3µM* | 34 | 1.3µM* | 3.3µM*
COc1ccc(CCNC(=O)CSc2nnc(C(C)N(C)C)n2Cc2ccccc2)cc1OC (stereo not drawn) | -4% | 6% | 16 | 15% | 6%
COCCOC(=O)c1[nH]c2c(c1C)C(=O)CC(c1ccc(F)cc1)C2 (stereo not drawn) | 5.8µM* | 23µM* | 62 | 3.3µM* | ?
O=C(Nc1cccc(Br)c1)c1ccc(Cl)c(S(=O)(=O)N2CCOCC2)c1 | 18µM* | 8%[9.24 µM] | -96* | 15µM* | 7.1µM*
CC(=O)c1ccc(Nc2cc(C)nc3nc(Cc4ccc(Cl)cc4)nn23)cc1 | -17% | nt | nt | ? | nt
N#CC1=C(N)SC(N)=C(C#N)C1c1ccnc2ccccc12 | ? | 0% | 5 | ? | 4%
Cc1noc(C)c1COc1ccc(C(=O)NCc2cccs2)cc1 | -23% | -4% | -99* | -7% | -2%
COc1ccc(/C=N\NC(=O)c2ccccc2Br)cc1COc1c(F)c(F)cc(F)c1F | 16µM* | ? | -25 | ? | -17%
CCN(CC)CCCNc1ncnc2ccccc12 | 1% | -5% | 22 | 5% | 1%
COCC(=O)NC1CCN(C(=O)NCc2ccccc2)CC1 | 0% | 3% | -4 | -5% | -1%
CCOC(=O)c1nnn2c1nc(N1CCOCC1)c1ccccc12 | -14% | -9% | -2 | -6% | -9%
Cc1nn(-c2ccc(F)cc2)c(Cl)c1C(=O)N(C)CC(=O)Nc1cccc(F)c1 | 15µM* | 2% | -52* | ? | -6%
CN1/C(=C/c2cccc[n+]2C)Sc2ccccc21 | 0.33µM* | ? | -67* | 0.58µM* | ?
Cn1c(=O)c2sccc2n2c(CCCC(=O)Nc3ccc(Oc4ccccc4)cc3)nnc12 | 16µM* | nt | nt | ? | nt
COc1ccc(NC(C)=O)cc1NC(=O)CSc1nc2ncccc2[nH]1 | 18µM* | 18% | -1 | 13µM* | 15%
Cc1ccc(NC(=O)CCCc2nc3ccccc3c(=O)[nH]2)c(Cl)c1 | 15µM* | 11% | 4 | 18µM* | 2%
COc1ccc(NC(=O)CS(=O)(=O)c2cn(CC(=O)N3CCOCC3)c3ccccc23)cc1 | -5% | 2% | -1 | 4% | -5%
Cc1cccc(CSCCNC(=O)CN(c2ccccc2)S(=O)(=O)N(C)C)c1 | 21µM* | nt | nt | ? | nt
Cc1cc(Cl)ccc1N=c1ssnc1Cl | 16µM* | 23µM* | ? | 13µM* | ?
CC(C)=CCN1CCN(Cc2nc(-c3ccccc3)cs2)CC1CCO (stereo not drawn) | ? | -1% | 0 | ? | 0%
CC1(C)CC(=O)C(C2(O)C(=O)N(Cc3ccccc3)c3ccccc32)CO1 (stereo not drawn) | 5.2µM* | -3% | -2 | 4.6µM* | -8%
O=c1cc(-c2ccc(O)cc2)oc2ccccc12 | ? | -1% | 5 | ? | 2%
COc1ccc(CNC(=O)c2ccc(N3CCCC3)c(NC(=O)NCc3ccc(C)cc3)c2)cc1 | ? | nt | nt | 16µM* | nt
CC(=O)c1ccc(N2CCN(Cc3nc(Cc4ccccc4)no3)CC2)cc1 | 16µM* | 2% | 13 | ? | -17%
Cc1nc2c(-c3ccc(F)cc3)c(C)nn2c(C)c1CCC(=O)NC(C)CCc1ccco1 (stereo not drawn) | 23µM* | -23% | ? | 23µM* | -16%
SMILES | TDP1 cell noCPT | HT1080 IDH1KD tx | IL1B secr inh | DT40 TDP1 CPT | HT1080NT lethal
Cc1[nH]c2ccccc2c1C(C[N+](=O)[O-])c1cccs1 (stereo not drawn) | ? | ? | -96* | ? | ?
CCCC1=C(C(=O)OCC)C(c2ccc(OC)c(CSc3ccccn3)c2)C(C#N)=C(N)O1 (stereo not drawn) | ? | -8% | 2 | ? | -6%
O=C(CSc1ccc2nnc(-c3cccnc3)n2n1)Nc1ccccc1F | -23% | 2% | -9 | -23% | 4%
COC(=O)c1ccccc1NC(=O)CSc1nnc(CNS(=O)(=O)c2ccc(C)cc2)n1C | -3% | 0% | -10 | 1% | 6%
O=C(Nc1ccc(Oc2ccccc2)nc1)C1CCCCN1Cc1ccc(OCCO)cc1 (stereo not drawn) | -26% | 0% | -5 | -17% | 9%
O=C(NNC(=O)C1CCN(S(=O)(=O)c2ccc(Cl)cc2)CC1)c1ccccc1O | ? | ? | 71 | ? | -22%
CN(C1CCCCC1)S(=O)(=O)c1ccc2c(c1)CCC(=O)N2 | -11% | 5% | 13 | -9% | 5%
O=C(N/C(=C/c1ccco1)C(=O)N1CCOCC1)c1ccccc1Br | -4% | -5% | i | 12% | 7%
CC(C)N(CCNC(=O)c1oc(=O)c2ccccc2c1-c1ccccc1)Cc1ccco1 | ? | -10% | -2 | -20% | -15%
COc1ccc(OC)c(-c2cnc(OC(C)(C)C)nc2OC(C)(C)C)c1 | 8.2µM* | 13µM* | 72 | 21µM* | ?
Cn1c(=O)c2c(-c3ccccc3)n(-c3cccc(Br)c3)cc2n(C)c1=O | 8.2µM* | 1% | 34 | 9.2µM* | -11%
O=C(CCN1Cc2ccccc2OC(c2ccccc2F)C1)N1CCC(N2CCCC(O)C2)CC1 (stereo not drawn) | -21% | nt | nt | 2%[9.04 µM] | nt
CC(Oc1ccccc1)C(=O)N=C1SC2CS(=O)(=O)CC2N1c1cccc(F)c1 (stereo not drawn) | 15% | 6% | -4 | -3% | -9%
COC(=O)c1c(C)[nH]c(C)c1C(C)=O | -20% | 18% | nt | 1% | 24%
COc1ccc(Nc2nc3cc(-c4sccc4C)sc3c(=O)n2C)cc1OC | 1µM* | 1.3µM* | -2 | 1.3µM* | ?
Cc1cc2c(n1-c1ccc(C(=O)NCCc3ccc(Cl)cc3)cc1)CCC(C)C2 (stereo not drawn) | 23µM* | nt | nt | 26µM* | nt
O=S(=O)(Nc1ccc(S(=O)(=O)Nc2ccccc2)cc1)c1ccccc1 | -21% | 4% | 12 | ? | 13%
COc1ccc(NC(=O)Cn2nnc(-c3ccccc3NC(=O)c3ccco3)n2)cc1 | 2.6µM* | ? | -2 | 2.9µM* | ?
CCc1ccc(CNC(=O)CCCN2C(=O)c3cccnc3Oc3ccc(Cl)cc32)cc1 | 18µM* | nt | nt | 21µM* | nt
Clc1ccc2nc(N3CCCCC3)[nH]c2c1 | -10% | -2% | -15 | -23% | -2%
COc1ccccc1S(=O)(=O)Cc1ccc(C(=O)N2CCN(c3cc(Cl)ccc3C)CC2)o1 | 8.2µM* | nt | nt | ? | nt

Compound activity as filed in PubChem BioAssay.
